12-hLO inh = 12-hLO (ALOX12) enzyme inhibition; purified 12-hLO, xylenol orange hydroperoxide absorbance; Potency, µM (titrated, usually from 57.1 µM), for inactives: top-dose activity change, negative = inhibition, usual class: inhibitors; 150,000 tested, 0.12% active; active = well fitted curve in the direction sought with a large enough effect; inconclusive = small, poorly fitted or top-dose-only effect, or another doubt; inactive = no such curve, though single readings can be large; an effect the other way counts as inactive or inconclusive; note: potency is the fitted concentration of half-maximal effect; nearly all actives have a fitted effect of over 55% in size
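Hydroperoxide formation by human 12-lipoxygenase from 40 uM arachidonic acid was followed colorimetrically via ferric-xylenol orange complex, using the 573/405 nm absorbance ratio. Enzyme concentration was 150 nM, with 30 min reaction at room temperature.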
IMPase Li inh = IMPase inhibition in cells with lithium potentiation; CHO-M1 cells, IP1 TR-FRET (IP-One), carbachol + lithium; Potency, µM (series often up to 59.4 µM), for inactives: at the top dose activity, negative = IMPase inhibition, usual class: inhibitors; 210,000 tested, 0.35% active; AID 1457; active = well fitted curve in the direction sought with a large enough effect; inconclusive = small, poorly fitted or top-dose-only effect, or another doubt; inactive = no such curve, though single readings can be large; an effect the other way counts as inactive or inconclusive;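 note: IP1 builds up when IMPase is blocked and the TR-FRET signal falls; potency is the fitted concentration of half-maximal effect; plate controls were basal vehicle for no effect and high inhibitor control for full effect; nearly all actives have a fitted effect of over 50% in size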
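Steps: plate 2000 CHO-M1 cells per well and culture 16–30 h; add compound and lithium; incubate 30 min, 37C; add d2-IP1 tracer and Eu cryptate anti-IP1 antibody in lysis buffer; read after 10 min at room temperature.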
HPGD block = blocks human HPGD enzyme activity. P15428. purified HPGD, NADH fluorescence kinetic, PGE2 substrate. Potency, µM, inactives show top-dose activity change, negative = inhibition, actives largely listed as inhibitors. 150,000 tested, 4.3% active. AID 894; note: potency is the fitted concentration of half-maximal effect
Target sequence (P15428 whole entry, looked up): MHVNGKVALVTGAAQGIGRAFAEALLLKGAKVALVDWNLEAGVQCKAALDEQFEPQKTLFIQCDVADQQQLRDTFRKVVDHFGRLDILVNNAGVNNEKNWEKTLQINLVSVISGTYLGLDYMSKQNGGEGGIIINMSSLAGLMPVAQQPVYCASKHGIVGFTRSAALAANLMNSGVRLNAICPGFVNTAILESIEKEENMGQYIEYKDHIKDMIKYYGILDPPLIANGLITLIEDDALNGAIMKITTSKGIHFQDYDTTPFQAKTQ
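20 nM HPGD preincubated 15 min at room temperature with compound in 50 mM Tris-HCl pH 8, 0.01% Tween 20. Started with 1 mM NAD+ and 30 uM prostaglandin E2; NADH fluorescence (360/450 nm) read 5 times over 30-s intervals, last minus first.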
IMPase inh = IMPase inhibition in cells; P97697; CHO-M1 cells, IP1 accumulation, HTRF TR-FRET ratio; inhibition (IP1 accumulation), % at 46.1 µM; 120,000 tested, under 10 active; active = well fitted curve in the direction sought with a large enough effect in the signal ratio, not every such curve was filed as active; inconclusive = small, poorly fitted or top-dose-only effect, or a change in a side signal; inactive = no such curve, though single readings can be large or run the other way; the % refers to the signal ratio;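 note: cells stimulated with carbachol in lithium chloride buffer; plate controls were DMSO basal wells for no effect and reference inhibitor wells for full effect; higher means more IMPase inhibition seen as more IP1 and lower FRET ratio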
Target sequence (P97697 whole entry, looked up): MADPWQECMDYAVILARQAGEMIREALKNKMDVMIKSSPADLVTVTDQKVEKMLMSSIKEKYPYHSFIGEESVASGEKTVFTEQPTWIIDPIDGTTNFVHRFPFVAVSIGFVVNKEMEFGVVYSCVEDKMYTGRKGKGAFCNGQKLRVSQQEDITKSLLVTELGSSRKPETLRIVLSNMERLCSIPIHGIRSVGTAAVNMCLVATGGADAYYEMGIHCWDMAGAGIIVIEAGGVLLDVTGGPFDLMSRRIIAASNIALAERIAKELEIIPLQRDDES
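Seeded CHO-M1 cells were dosed with compound at up to 46 uM, stimulated with carbachol for 30 min, then lysed in IP-One detection reagents. Higher IP1 lowers the TR-FRET signal.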
ALDH1A1 block = inhibitors of human aldehyde dehydrogenase 1A1 | Purified ALDH1A1, NADH fluorescence, propionaldehyde substrate | Potency, µM (titrated, usually from 75.3 µM), inactives show at the top dose activity, negative = inhibition, usual class: inhibitors | 220,000 tested, 7.3% active;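 note: potency is the fitted concentration of half-maximal effect; plate controls were no enzyme wells and a reference inhibitor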
PNC inhibitor = perinucleolar compartment assembly inhibition | PC3M PTB-GFP, PNC prevalence imaging, 16 h; hits give low values | activity change (PNC), negative = inhibition, % at 10 µM | 140,000 tested, 3.1% active | AID 2417;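 active = readout at or below -70, meaning at least 70% loss of cells showing the perinucleolar compartment, a nuclear body marking cancer cells; inconclusive = readout between -30 and a set limit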;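 note: plate controls were DMSO wells for no effect and camptothecin positive control wells for full effect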
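PC3M cells stably expressing PTB-GFP, 750–1000 cells/well, treated 16 h at 37 °C with compound (23 nl of library stock), in duplicate. After paraformaldehyde fixation and Hoechst stain, imaged at 20x; PNC prevalence scored by image analysis.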
* = called active by the depositor; [ ] = dose if it differs, or a comment. Shown are actives, neighbours in structure and some others; about 11% of the full set was active somewhere. Unless noted, calls come from the whole dose curve; as a rule, active = well fitted inhibition curve with a large enough effect (not every such curve was filed as active); inconclusive = small, poorly fitted or top-dose-only effect, or another doubt; inactive = no such curve, though single readings can be large or run the other way. Unless noted, % is set by controls: 0 for no effect and ±100 for the full control effect.

`CCCCN(CCCNC(=O)c1c(C)cc(=O)oc1C)c1ccccc1` gave 12-hLO inh -3%, IMPase Li inh 11%, HPGD block -12%, IMPase inh 8, ALDH1A1 block 22µM* and PNC inhibitor -98*.
Screening CC(=O)N[C@@H](Cc1c[nH]c2ccccc12)C(=O)OCC(=O)Nc1ccc(S(=O)(=O)N(C)C)cc1 returned IMPase Li inh -1% and ALDH1A1 block 4µM*.
Screening CCCCN1C(=O)C(NC(C)=O)c2cc(Br)ccc21 (stereo not drawn) returned 12-hLO inh 1%, IMPase Li inh 49%[38.3 µM], HPGD block -10%, IMPase inh 13, ALDH1A1 block 0.18µM* and PNC inhibitor -11.
Oc1ccc(/C=N/N2CCOCC2)c(O)c1O was read as IMPase Li inh 12% and ALDH1A1 block 7.1µM*.
For CCOC(=O)c1c(-c2ccc(C)cc2C)csc1NC(=O)c1ccccc1Cl the results were IMPase inh -8.
For CCS(=O)(=O)n1nc(-c2ccc(Cl)cc2)nc1SC the results were 12-hLO inh -15%, IMPase Li inh 28%[38.3 µM], HPGD block 13µM*, IMPase inh 2, ALDH1A1 block inconclusive and PNC inhibitor 10.
`OB(O)c1csc2ccccc12` gave 12-hLO inh 0%, IMPase Li inh -7%, HPGD block -5% and ALDH1A1 block 0%.
`O=C(Cc1ccccc1)N1CCN(S(=O)(=O)c2cccc([N+](=O)[O-])c2)CC1` gave IMPase Li inh 6% and ALDH1A1 block inconclusive.
Screening O=c1oc2cc(O)ccc2cc1-c1ccc2c(c1)OCCO2 returned IMPase Li inh -15%, HPGD block inconclusive and ALDH1A1 block inconclusive.
`c1ccc(CN2CCC3(CC2)SSC2(CCN(Cc4ccccc4)CC2)SS3)cc1` gave 12-hLO inh -2%[11.4 µM], IMPase Li inh -4%, HPGD block -4% and ALDH1A1 block -7%[13.5 µM].
CC(C)(CSc1ncccn1)NS(=O)(=O)c1ccccc1 was read as IMPase Li inh 6% and ALDH1A1 block inconclusive.
Screening CCOc1ccc(NC(=O)c2ccccc2OC)cc1 returned 12-hLO inh -9%, IMPase Li inh -3%[38.3 µM], HPGD block -18%, IMPase inh inconclusive, ALDH1A1 block 5% and PNC inhibitor inconclusive.
Screening O=C(CCNC(=O)c1ccc([N+](=O)[O-])cc1)N/N=C/c1ccc(F)cc1 returned IMPase Li inh 11% and ALDH1A1 block 5%.
Cc1cc2c(ncn2Cc2ccccc2)c([N+](=O)[O-])c1C was read as 12-hLO inh -3%, IMPase Li inh 27%[38.3 µM], HPGD block 20µM*, IMPase inh 6, ALDH1A1 block inconclusive and PNC inhibitor -27.
Screening O=C(c1ccco1)N1CCC2(CCCN(c3cccc(-c4ccccc4)c3)C2)CC1 returned 12-hLO inh -4%, IMPase Li inh 6%, HPGD block -7% and ALDH1A1 block 25µM*.
COc1cc(/C=C2\SC(=Nc3c(C)n(C)n(-c4ccccc4)c3=O)NC2=O)ccc1O was read as 12-hLO inh 0%, IMPase Li inh -4%, HPGD block 14µM*, ALDH1A1 block -5% and PNC inhibitor 11.
For COc1cc2c3cc1Oc1c(OC)c(OC)cc4c1[C@@H](Cc1ccc(O)c(c1)Oc1ccc(cc1)C[C@@H]3N(C)CC2)CN(C)C4 the results were 12-hLO inh -7%[11.4 µM], IMPase Li inh 4%, HPGD block -10% and ALDH1A1 block -6%[13.5 µM].

Bioassay records (PubChem BioAssay)
